Data: the supplement of paper PMC3545927
Some of the results follow. The hit rate among all sequences tested is not known here.

B1: HC986 (peptide)
chain: CAADLEVVTSAGNASASA
B2: FS-1617 (peptide)
chain: CATSSRSARKAGNASASA
B3: FS-389 (peptide)
chain: CAYDSMKKRDAGNASASA
B4: FS-630 (peptide)
chain: CATSSRRKRDAGNASASA
B5: FS-885 (peptide)
chain: CATSNSLKRDAGNASASA
B6: FS-2286 (peptide)
chain: CARPSRQIHKAGNASASA
B7: FS-1565 (peptide)
chain: CARPSRVARDAGNASASA
B8: FS-1479 (peptide)
chain: CARPSRPWRDAGNASASA
B9: FS-1013 (peptide)
chain: CAIITRWKRDAGNASASA
B10: HC1047 (peptide)
chain: CAQYLAGLSTAGNASASA
B11: FS-2559 (peptide)
chain: CARKKKAWIYAGNASASA
B12: HC2016 (peptide)
chain: CAVGCCSMSYAGNASASA
B13: TR4 (peptide)
chain: CAQSPRSFQKAGNASASA
B14: HC227 (peptide)
chain: CALMGYIPLVAGNASASA
B15: HC1704 (peptide)
chain: CAMEICSQHLAGNASASA
B16: FS-185 (peptide)
chain: CARAERAARFAGNASASA
B17: FS-864 (peptide)
chain: CARRHRTYRWAGNASASA
B18: FS-1074 (peptide)
chain: CARRHRRPRRAGNASASA
B19: FS-1059 (peptide)
chain: CARAERRPRRAGNASASA
B20: FS-918 (peptide)
chain: CARRHRKKKRAGNASASA
B21: HC1405 (peptide)
chain: CAKEVKAAASAGNASASA
B22: HC1632 (peptide)
chain: CAKYLFNWAVAGNASASA
B23: HC1143 (peptide)
chain: CASSECTTPCAGNASASA
B24: HC1998 (peptide)
chain: CATVCCSMSYAGNASASA
B25: HC1076 (peptide)
chain: CAGAGLAGAAAGNASASA
B26: FS-97 (peptide)
chain: CATIKRLKRSAGNASASA
B27: FS-30 (peptide)
chain: CAHHSPLKRSAGNASASA
B28: FS-218 (peptide)
chain: CAAVARLKRSAGNASASA
B29: FS-2853 (peptide)
chain: CATIKRSVISAGNASASA
B30: HC2331 (peptide)
chain: CAEDPCHRPSAGNASASA
B31: HC1116 (peptide)
chain: CAGAVQWMNRAGNASASA
B32: FS-1132 (peptide)
chain: CAKLNRKYRSAGNASASA
B33: FS-810 (peptide)
chain: CAKLNRRSRKAGNASASA
B34: FS-796 (peptide)
chain: CAHQRRKYRSAGNASASA
B35: HC1489 (peptide)
chain: CAEAIYQCCDAGNASASA
B36: HC473 (peptide)
chain: CATIFKIRMYAGNASASA
B37: FS-1657 (peptide)
chain: CASLCRYRRVAGNASASA
B38: FS-242 (peptide)
chain: CAGKFRYRRVAGNASASA
B39: HC1055 (peptide)
chain: CASLMAFTAAAGNASASA
B40: HC1407 (peptide)
chain: CAAAASKVKAAGNASASA
B41: HC1109 (peptide)
chain: CAVCAAILRRAGNASASA
B42: FS-2649 (peptide)
chain: CARARRQDVKAGNASASA
B43: FS-1685 (peptide)
chain: CARARRVLEAAGNASASA
B44: FS-2252 (peptide)
chain: CARARRAVDKAGNASASA
B45: FS-2890 (peptide)
chain: CARARRVTDAAGNASASA
B46: FS-1687 (peptide)
chain: CARCRRALRRAGNASASA
B47: FS-2130 (peptide)
chain: CARARRALRRAGNASASA
B48: FS-3148 (peptide)
chain: CARARRAIAAAGNASASA
B49: FS-2897 (peptide)
chain: CARCIRAFCRAGNASASA
B50: FS-3149 (peptide)
chain: CARARRAVQKAGNASASA

Target: furin, P09958
Assay: furin cleavage Z-score vs untreated control; higher = more cleavage, active = 3.5 or more, inactive = 1 or less, 8 variable residues between constant flanks
Method in brief: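 Purified furin digested bead-held 8-mer peptide–cDNA fusions at 1:10 enzyme:substrate in 0.01 ml of 50 mM HEPES pH 7.5 with CaCl2 and NaCl for 7.5, 15 or 30 min. The cleavage Z-score compares sequencing counts of released DNA with furin-free reactions on a log scale, with lowess adjustment and median absolute deviation scaling.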

Chain of furin, P09958 (P09958 whole entry): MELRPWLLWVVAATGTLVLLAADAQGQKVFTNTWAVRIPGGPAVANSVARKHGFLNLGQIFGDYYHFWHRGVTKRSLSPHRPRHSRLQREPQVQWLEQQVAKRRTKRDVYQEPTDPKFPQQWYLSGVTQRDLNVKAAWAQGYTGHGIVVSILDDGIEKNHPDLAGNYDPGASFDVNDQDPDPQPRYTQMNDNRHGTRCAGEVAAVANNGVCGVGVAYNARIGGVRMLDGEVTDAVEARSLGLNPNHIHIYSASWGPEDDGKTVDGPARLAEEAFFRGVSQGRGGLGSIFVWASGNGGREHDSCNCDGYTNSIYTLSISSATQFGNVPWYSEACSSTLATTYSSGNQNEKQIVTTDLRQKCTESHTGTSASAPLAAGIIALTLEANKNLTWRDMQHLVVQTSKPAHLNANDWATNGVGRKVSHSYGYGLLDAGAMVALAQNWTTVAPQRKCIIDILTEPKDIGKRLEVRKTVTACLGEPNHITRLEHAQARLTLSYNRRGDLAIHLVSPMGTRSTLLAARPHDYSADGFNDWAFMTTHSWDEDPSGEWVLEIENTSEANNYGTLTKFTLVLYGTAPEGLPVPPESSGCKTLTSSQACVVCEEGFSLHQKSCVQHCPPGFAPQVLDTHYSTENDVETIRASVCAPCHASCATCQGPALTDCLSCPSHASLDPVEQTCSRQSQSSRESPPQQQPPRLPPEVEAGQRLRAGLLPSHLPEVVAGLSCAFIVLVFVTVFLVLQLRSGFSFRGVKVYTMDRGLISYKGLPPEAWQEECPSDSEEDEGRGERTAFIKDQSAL

Sequence | furin cleavage Z-score (7.5 min) | furin cleavage Z-score (15 min) | furin cleavage Z-score (30 min)
B1 | 0.0893 (inactive) | -0.606 (inactive) | -0.099 (inactive)
B2 | -0.831 (inactive) | 2.68 | 0.36 (inactive)
B3 | 0.389 (inactive) | 0.234 (inactive) | 0.576 (inactive)
B4 | 11 (active) | 10.2 (active) | 7.47 (active)
B5 | -0.606 (inactive) | 0.0826 (inactive) | -0.0438 (inactive)
B6 | 1.18 | -0.223 (inactive) | 1.59
B7 | 13.5 (active) | 13.3 (active) | 9.92 (active)
B8 | -0.109 (inactive) | 1.22 | 0.811 (inactive)
B9 | 11.5 (active) | 11.3 (active) | 8.16 (active)
B10 | -0.145 (inactive) | 1 | 1.23
B11 | 0.615 (inactive) | -1.67 (inactive) | -1.6 (inactive)
B12 | -0.196 (inactive) | -0.437 (inactive) | 1.21
B13 | -0.296 (inactive) | -2.07 (inactive) | -0.29 (inactive)
B14 | 0.341 (inactive) | 2.34 | -0.327 (inactive)
B15 | 0.947 (inactive) | 2.02 | 0.46 (inactive)
B16 | 0.624 (inactive) | 2.79 | 2.55
B17 | 7.43 (active) | 9.85 (active) | 11.3 (active)
B18 | 5.28 (active) | 6.77 (active) | 6.21 (active)
B19 | 8.38 (active) | 9.79 (active) | 8.17 (active)
B20 | 0.00638 (inactive) | 0.147 (inactive) | 0.539 (inactive)
B21 | 0.037 (inactive) | -0.691 (inactive) | 0.852 (inactive)
B22 | -0.0484 (inactive) | 0.619 (inactive) | 0.965 (inactive)
B23 | -0.401 (inactive) | 1.52 | 0.461 (inactive)
B24 | 0.937 (inactive) | 0.131 (inactive) | 0.837 (inactive)
B25 | -0.496 (inactive) | -0.493 (inactive) | -0.847 (inactive)

Sequence | furin cleavage Z-score (7.5 min) | furin cleavage Z-score (15 min) | furin cleavage Z-score (30 min)
B26 | 11.2 (active) | 11.4 (active) | 9.36 (active)
B27 | -0.21 (inactive) | 0.983 (inactive) | 1.29
B28 | 12.9 (active) | 11 (active) | 9 (active)
B29 | 0.545 (inactive) | 0.855 (inactive) | -1.24 (inactive)
B30 | -1.74 (inactive) | -0.655 (inactive) | 0.261 (inactive)
B31 | 0.142 (inactive) | 1.71 | -0.148 (inactive)
B32 | 9.69 (active) | 8.1 (active) | 6.59 (active)
B33 | 4.08 (active) | 6.18 (active) | 5.19 (active)
B34 | 4.89 (active) | 5.12 (active) | 6.05 (active)
B35 | 1.16 | 0.588 (inactive) | 0.702 (inactive)
B36 | -0.151 (inactive) | 0.348 (inactive) | -1.46 (inactive)
B37 | 7.05 (active) | 6.79 (active) | 8.55 (active)
B38 | 9.76 (active) | 11.9 (active) | 8.82 (active)
B39 | -0.632 (inactive) | -0.242 (inactive) | -1.13 (inactive)
B40 | 0.991 (inactive) | -0.764 (inactive) | -0.995 (inactive)
B41 | -1.76 (inactive) | -0.361 (inactive) | 0.614 (inactive)
B42 | 0.761 (inactive) | 0.529 (inactive) | 2.07
B43 | -0.496 (inactive) | -0.739 (inactive) | -0.66 (inactive)
B44 | 6.76 (active) | 6.96 (active) | 6.15 (active)
B45 | -1.51 (inactive) | -0.986 (inactive) | -0.304 (inactive)
B46 | 3.87 (active) | 3.85 (active) | 7.16 (active)
B47 | 3.99 (active) | 4.89 (active) | 7.04 (active)
B48 | 5.95 (active) | 5.73 (active) | 4.12 (active)
B49 | -0.211 (inactive) | 0.945 (inactive) | 0.335 (inactive)
B50 | 1.2 | 0.71 (inactive) | 1.68
